From PubChem BioAssay
CYP2C19 inh – blocks human cytochrome P450 2C19; P33261; AID 778; CYP2C19 Supersomes, luciferin-H EGE luminescence, 30 min; inhibition, % at 5 µM; 96,000 compounds, 21% hits;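 active = CYP2C19 inhibition above a set limit at 5 µM in the primary screen, cut at about 50% in these data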;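 note: plate controls were negative control wells for no effect and 2.5 mM tranylcypromine positive control for full effect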
CYP2C9 activ – CYP2C9 (human) activation. P11712. recombinant CYP2C9, luciferin-H conversion, luminescence; active compounds read high; factor 1 = untreated enzyme, 0 = blocked. activation factor at 5 µM. 96,000 compounds, 1.4% hits;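 active = activation factor of 2 or more for CYP2C9 at a 5 µM dose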;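 note: 0 = sulfaphenazole-blocked wells and 1 = vehicle-only wells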
sEH inh – soluble epoxide hydrolase (human) inhibition | 91,000 compounds, 0.34% hits | recombinant human sEH enzymatic activity assay | AID 707 | inhibition, % at 2 µM; in the data active = inhibition above about 80%
Target sequence (P34913 whole entry, looked up): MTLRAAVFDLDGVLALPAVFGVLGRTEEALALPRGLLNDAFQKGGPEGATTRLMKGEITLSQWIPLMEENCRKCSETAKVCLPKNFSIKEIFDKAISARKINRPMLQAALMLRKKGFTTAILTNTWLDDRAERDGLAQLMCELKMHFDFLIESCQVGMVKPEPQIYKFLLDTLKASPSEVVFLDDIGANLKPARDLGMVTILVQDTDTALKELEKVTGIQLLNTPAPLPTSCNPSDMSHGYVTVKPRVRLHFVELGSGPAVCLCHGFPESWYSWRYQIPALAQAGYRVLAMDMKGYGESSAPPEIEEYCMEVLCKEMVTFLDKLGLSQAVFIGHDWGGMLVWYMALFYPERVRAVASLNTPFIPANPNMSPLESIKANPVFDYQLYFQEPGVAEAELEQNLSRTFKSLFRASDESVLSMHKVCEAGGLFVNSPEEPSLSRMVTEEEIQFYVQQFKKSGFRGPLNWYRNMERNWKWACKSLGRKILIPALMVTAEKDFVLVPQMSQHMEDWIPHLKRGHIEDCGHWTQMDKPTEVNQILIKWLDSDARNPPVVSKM
sEH act – increases human soluble epoxide hydrolase activity. P34913. purified human sEH enzymatic activity, activator screen. activation, % at 2 µM. 91,000 compounds, 0.04% hits. AID 717; in the data active = activation above about 37%
CYP2C9 inh – human CYP2C9 inhibition | inhibition, % at 5 µM | P11712 | 96,000 compounds, 20% hits | CYP2C9 Supersomes, luciferin-H conversion, luminescence | AID 777;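 active = blocking of liver enzyme CYP2C9 beyond about 50% at 5 µM, limit read from the data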
CYP2C19 act – cytochrome P450 2C19 (human) activation; P33261; recombinant CYP2C19, luciferin-H EGE luminescence; active compounds read high; 0 = fully inhibited enzyme, 1 = untreated enzyme; activation factor at 5 µM; 96,000 tested, under 10 active; AID 1025;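 active = activation factor of at least 2 at 5 µM in the primary screen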;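 note: 0 = wells with 2.5 mM tranylcypromine and 1 = vehicle-only wells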
Active calls of the source: *. An excerpt weighted towards active compounds, which were near 27% of everything screened.

How did Cc1ccc(NC(=O)CCC(=O)c2cccs2)cc1 do in these assays?
CYP2C19 inh: 82.3*; CYP2C9 activ: 0.6; sEH inh: 5.4; sEH act: -4.7; CYP2C9 inh: 41.3; CYP2C19 act: 0.2

What do the screens show for `Cc1ccc(OCC(=O)N2CCN(c3nnc(-c4ccc(C)cc4)c4ccccc34)CC2)cc1`?
CYP2C19 inh: 88.1*; CYP2C9 activ: 0.1; sEH inh: -0.1; sEH act: -1.1; CYP2C9 inh: 92.0*; CYP2C19 act: 0.1

What do the screens show for `CCOC(=O)CSC1=C(C#N)C(c2ccccc2OC)CC(=O)N1` (stereo unspecified)?
CYP2C19 inh: 64.2*; CYP2C9 activ: 0.8; sEH inh: -6.2; sEH act: 10.1; CYP2C9 inh: 15.3; CYP2C19 act: 0.4

What do the screens show for `Cc1ccc(C(=O)Nc2nc(C)c(C)s2)o1`?
CYP2C19 inh: 29.4; CYP2C9 activ: 0.7; sEH inh: -1.5; sEH act: -0.4; CYP2C9 inh: 32.0; CYP2C19 act: 0.7

How did Cc1cc(Cl)ccc1OCC(=O)Nc1ccccc1CO do in these assays?
CYP2C19 inh: 57.9*; CYP2C9 activ: 0.7; sEH inh: 6.9; sEH act: -6.7; CYP2C9 inh: 25.4; CYP2C19 act: 0.4

Results for CC1=C(C#N)C(c2ccoc2)C(C(=O)OCc2ccccc2)=C(N)S1 (stereo unspecified) ?
CYP2C19 inh: 98.3*; CYP2C9 activ: 0; sEH inh: 5.3; sEH act: -10.2; CYP2C9 inh: 100.0*; CYP2C19 act: 0

Results for CCN(CC)CCNCc1ccc(-c2ccc(Cl)cc2)o1 ?
CYP2C19 inh: 15.6; CYP2C9 activ: 1.1; CYP2C9 inh: -12.7; CYP2C19 act: 0.8

How did Cc1ccc(CNc2ccc(CNc3ncn[nH]3)cc2)cc1 do in these assays?
CYP2C19 inh: 76.7*; CYP2C9 activ: 0.4; sEH inh: -9.2; sEH act: 8.6; CYP2C9 inh: 62.7*; CYP2C19 act: 0.2

How did CCCCn1c(SCC(=O)NCc2ccco2)nc2cc(S(N)(=O)=O)ccc21 do in these assays?
CYP2C19 inh: 56.3*; CYP2C9 activ: 0.3; sEH inh: -0.3; sEH act: 0.1; CYP2C9 inh: 67.5*; CYP2C19 act: 0.4

What do the screens show for `COc1ccc(N=C(N(C)C)P(=O)(N(C)C)N(C)C)cc1`?
CYP2C19 inh: 8.0; CYP2C9 activ: 1.1; sEH inh: 3.4; sEH act: -2.2; CYP2C9 inh: -8.1; CYP2C19 act: 0.9

Results for CNC(=O)c1cc(Nc2nnc(C)c3ccccc23)ccc1OC ?
CYP2C19 inh: -24.1; CYP2C9 activ: 1; sEH inh: 5.1; sEH act: -3.8; CYP2C9 inh: 0.8; CYP2C19 act: 1.2

Results for COc1cc(NC(=O)c2cccc3c2C(=O)N(Cc2cccnc2)C3)cc(OC)c1OC ?
CYP2C19 inh: 48.2; CYP2C9 activ: 0.3; CYP2C9 inh: 68.7*; CYP2C19 act: 0.5

What do the screens show for `COc1ccccc1CN(Cc1nc2ccccc2c(=O)[nH]1)C(=O)Nc1ccccc1C`?
CYP2C19 inh: 89.2*; CYP2C9 activ: 0.3; sEH inh: 0.7; sEH act: 1.3; CYP2C9 inh: 73.2*; CYP2C19 act: 0.1

How did COc1ccc2[nH]cc(C(=O)CN3CCCCC3C)c2c1 (stereo unspecified) do in these assays?
CYP2C19 inh: 22.7; CYP2C9 activ: 0.8; CYP2C9 inh: 17.9; CYP2C19 act: 0.8

How did CCCCNC(=O)c1cc2c(=O)n3cccc(C)c3nc2n(Cc2ccccc2)c1=N do in these assays?
CYP2C19 inh: 41.0; CYP2C9 activ: 0.4; CYP2C9 inh: 64.4*; CYP2C19 act: 0.6

Results for CCOC(=O)Cn1c(=O)c2c(nc3n2CCN3Cc2ccccc2)n(C)c1=O ?
CYP2C19 inh: -6.6; CYP2C9 activ: 1; sEH inh: -5.9; sEH act: 4.6; CYP2C9 inh: 0.7; CYP2C19 act: 1.1

What do the screens show for `O=c1[nH]c(-c2ccccc2O)nc2c1CCCC2`?
CYP2C19 inh: 6.3; CYP2C9 activ: 0.8; CYP2C9 inh: 18.4; CYP2C19 act: 0.9

Results for COc1ccc2[nH]c(=O)c(CN(C(=O)c3ccncc3)C(C)(C)C)cc2c1 ?
CYP2C19 inh: -1.2; CYP2C9 activ: 0.8; CYP2C9 inh: 21.1; CYP2C19 act: 1

Results for Cc1ccc(C(=O)c2ccc([N+](=O)[O-])cc2)cc1C ?
CYP2C19 inh: 21.9; CYP2C9 activ: 0.7; sEH inh: 2.7; sEH act: -4.6; CYP2C9 inh: 25.8; CYP2C19 act: 0.8

Results for COC(=O)c1ccccc1NC(=O)CNc1cc(Cl)ccc1N1CCOCC1 ?
CYP2C19 inh: 84.0*; CYP2C9 activ: 0.1; sEH inh: -0.7; sEH act: -1.6; CYP2C9 inh: 94.5*; CYP2C19 act: 0.2

Results for Cc1ccc2cc(C)c(N3CCN(c4ccccn4)CC3)nc2c1 ?
CYP2C19 inh: 77.0*; CYP2C9 activ: 0.3; sEH inh: 10.5; sEH act: -7.8; CYP2C9 inh: 70.3*; CYP2C19 act: 0.2

What do the screens show for `Cc1ccc(N(CC(=O)NC(C)c2ccccc2)S(=O)(=O)c2cccs2)cc1` (stereo unspecified)?
CYP2C19 inh: 97.5*; CYP2C9 activ: 0.1; sEH inh: -8.2; sEH act: 5.0; CYP2C9 inh: 86.3*; CYP2C19 act: 0

What do the screens show for `Cc1cccc(C)c1OCC(=O)N1CC2(C)CC1CC(C)(C)C2` (stereo unspecified)?
CYP2C19 inh: 61.0*; CYP2C9 activ: 1.2; sEH inh: 7.8; sEH act: -5.7; CYP2C9 inh: -22.4; CYP2C19 act: 0.4

What do the screens show for `CNCC(O)Cn1c(C(F)(F)F)nc2ccccc21` (stereo unspecified)?
sEH inh: -9.6; sEH act: 9.6

What do the screens show for `CCCc1nc(SCc2ccccc2Cl)n[nH]1`?
CYP2C19 inh: 30.8; CYP2C9 activ: 1.1; sEH inh: -1.7; sEH act: 4.0; CYP2C9 inh: -11.7; CYP2C19 act: 0.7

What do the screens show for `Cc1ccc(NC(=O)/C(=C\c2ccc([N+](=O)[O-])cc2)NC(=O)c2ccccc2)cc1`?
CYP2C19 inh: 7.1; CYP2C9 activ: 1.1; sEH inh: 5.5; sEH act: -8.1; CYP2C9 inh: -5.1; CYP2C19 act: 0.9

Results for CCN(CC)c1ccc2c(c1)OC(N)=C(C#N)C2c1cccnc1 (stereo unspecified) ?
CYP2C19 inh: 82.2*; CYP2C9 activ: 0.5; CYP2C9 inh: 45.1; CYP2C19 act: 0.2

How did Cc1ccc(S(=O)(=O)Nc2ccc3oc(=O)sc3c2)c(C)c1 do in these assays?
CYP2C19 inh: 66.9*; CYP2C9 activ: 0.4; sEH inh: 23.6; sEH act: -21.9; CYP2C9 inh: 63.7*; CYP2C19 act: 0.3

What do the screens show for `COc1cccc(NC(=O)N(Cc2cc3cc(C)cc(C)c3[nH]c2=O)CC2COCCO2)c1` (stereo unspecified)?
CYP2C19 inh: 28.8; CYP2C9 activ: 0.4; sEH inh: 19.8; sEH act: -19.7; CYP2C9 inh: 56.7*; CYP2C19 act: 0.7

Results for Cc1nccn1Cc1cccc2ccccc12 ?
CYP2C19 inh: 51.4*; CYP2C9 activ: 0.7; sEH inh: -3.3; sEH act: -1.0; CYP2C9 inh: 27.0; CYP2C19 act: 0.5
